The values below come from PubChem BioAssay.

The source made the active and inactive calls.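 Rule for the calls, unless noted: active = inhibition at or above 50% at 10 µM; inactive = inhibition below 50%.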

Assay [1] can be described thus: inhibitors of TNFa-induced NFkB p65 translocation, primary screen, imaging, HUVEC, MLSMR starter and 10KST1 sets (AID 438;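 active = inhibition above 20% together with a positive visual image hit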;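 note: compound added about 3h40 before a 20 min TNFalpha stimulation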;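 for inhibition: signal is the nuclear over cytoplasmic p65 intensity ratio per well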). The following applies: HUVEC TNFa-induced p65 nuclear translocation; cell count: measured here: nuclei count (cytotoxicity indicator), at 2.08 µM; inhibition: at 2 µM, stronger effect = higher value, 0% TNFa-plus-vehicle, 100% no-TNFa wells.
A short description of assay [2]: reduction of polyQ htt aggregates in cells – imaging, exon1htt(103Q)mCFP cells, high-content imaging, primary screen (AID 483;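 active = visual image review flags a hit and inhibition of aggregation exceeds 20%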;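 note: compound exposure lasted 3 days before fixation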;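 for nuclei count: percent of the per-plate median nuclei count of sample wells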). The following applies: exon1htt(103Q)mCFP cell line, aggregate imaging, at 2 µM; inhibition of aggregation: stronger effect = higher value; nuclei count: measured here: cell count, toxicity.
A short description of assay [3]: endothelial E-selectin expression blockers – imaging, HUVEC, immunofluorescence, MLSMR starter and 10KST1 sets, primary screen (AID 487;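 active = visually confirmed hit in the image check and inhibition above 20%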;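 for inhibition: signal is fraction of cell area covered by stained E-selectin grains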;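 for nuclei count: 100% = median nuclei count of all wells on the same plate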). Particulars: HUVEC TNFalpha-induced E-selectin immunofluorescence imaging, at 2 µM; inhibition: stronger effect = higher value; nuclei count: measured here: cell number, toxicity.
Assay [4] addresses Voltage-gated potassium channel subunit beta-2 (Rattus norvegicus) (UniProt P62483). Put plainly: inhibitors of rat Kvbeta2 reductase activity – biochemical, NADPH fluorescence, primary screen (AID 622;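 active = fluorescence slope higher than the sample average by over 3 SD, cut at about -0.22 in these data, passing the limit was not always enough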;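 note: slope of raw intensity against log time taken from 70 to 1610 s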). Particulars: recombinant KvBeta, 4-cyanobenzaldehyde reduction, at 10 µM, stronger effect = higher value.
Assay [5] has the same target. Put plainly: enhancers of rat Kvbeta2 NADPH turnover – biochemical, NADPH fluorescence, primary screen (AID 623;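 active = NADPH fluorescence slope more negative than the mean of all samples by about 3 SD, 99.7% confidence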;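 note: fluorescence intensity change per second fitted from 20 to 320 s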). Particulars: Recombinant KvBeta, NADPH fluorescence decrease slope, 10 min; at 10 µM; stronger effect = lower value.
Assay [6] addresses Alpha-2C adrenergic receptor (Homo sapiens) (UniProt P18825). Put plainly: compounds altering alpha2C-coupled GIRK flux – cell-based, HEK293 alpha2C/GIRK1/2, thallium flux, primary screen (AID 624;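 active = fluorescence slope after compound addition differing from the mean of all screened samples at 99.7% confidence, in either direction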;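 note: slope of fluorescence ratio to pre-addition baseline per second over 15 to 24 s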). The following applies: thallium flux BTC fluorescence, at 10 µM, actives lie on both sides.
Assay [7] can be described thus: blockers of RIG-like receptor reporter activation – cell-based, Sendai virus stimulus, luciferase, 10K MLSCN set, TLR/RLR signaling modifier project, primary screen (AID 602276).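 Note: firefly luciferase from ISG56 promoter only with Renilla not read in this screen; 0% = Sendai virus plus DMSO and 100% = medium plus DMSO without virus.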 Particulars: HEK293 RL24 IRF3 luciferase reporter, at 10 µM, stronger effect = higher value. For orientation: In a reporter assay the amount or activity of a reporter protein is the signal.
Assay [8] in a line: TLR3 IRF3 reporter activation blockers – cell-based, poly I:C stimulus, luciferase, 10K MLSCN set, primary screen (AID 602277;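 active = inhibition of the reporter signal at or above 50%; inactive = inhibition below 50%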). Particulars: HEK293-TLR3 RL24 IRF3 luciferase reporter, at 10 µM, stronger effect = higher value.

Chain of Voltage-gated potassium channel subunit beta-2 (Rattus norvegicus) (P62483 whole entry, looked up): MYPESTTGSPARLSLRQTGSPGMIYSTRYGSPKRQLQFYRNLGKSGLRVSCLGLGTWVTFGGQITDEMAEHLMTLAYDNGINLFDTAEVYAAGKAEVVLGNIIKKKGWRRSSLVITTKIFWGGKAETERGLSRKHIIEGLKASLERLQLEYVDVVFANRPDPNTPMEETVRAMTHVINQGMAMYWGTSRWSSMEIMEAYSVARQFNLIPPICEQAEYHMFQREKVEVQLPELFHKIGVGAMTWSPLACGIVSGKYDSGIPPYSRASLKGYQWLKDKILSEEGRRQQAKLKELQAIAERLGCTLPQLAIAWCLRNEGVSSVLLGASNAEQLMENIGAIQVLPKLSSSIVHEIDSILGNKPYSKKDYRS
Chain of Alpha-2C adrenergic receptor (Homo sapiens) (P18825 whole entry, looked up): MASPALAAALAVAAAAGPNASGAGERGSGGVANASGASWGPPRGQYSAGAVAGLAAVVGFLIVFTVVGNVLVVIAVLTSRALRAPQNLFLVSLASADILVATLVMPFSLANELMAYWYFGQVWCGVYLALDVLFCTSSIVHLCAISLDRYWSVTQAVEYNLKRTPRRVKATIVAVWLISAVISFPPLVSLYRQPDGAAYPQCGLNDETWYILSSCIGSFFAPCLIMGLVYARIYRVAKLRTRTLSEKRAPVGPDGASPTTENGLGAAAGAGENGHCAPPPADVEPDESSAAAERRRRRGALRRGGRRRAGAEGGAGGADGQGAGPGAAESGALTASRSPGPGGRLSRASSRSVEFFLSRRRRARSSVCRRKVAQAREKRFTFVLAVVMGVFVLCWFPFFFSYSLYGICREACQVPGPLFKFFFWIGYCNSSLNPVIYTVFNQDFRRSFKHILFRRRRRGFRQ

Take `CC1CCc2nn(CC(=O)NCCN3CCOCC3)cc2C1` (centres undefined): the cell count in assay [1] stood at 605. Also, the inhibition – broadly, the drop in the measured response relative to a control, in per cent – in assay [1] was 4% (inactive); in assay [3] it was 42.1% (inactive); in assay [7], 7.91% (inactive); in assay [8], 24.3% (inactive). Also, the inhibition of aggregation in assay [2] is -0.2% (inactive). For the same molecule, the nuclei count in assay [2] came out at 94.5%; in assay [3], 97%. Also, the fluorescence slope in assay [4] is -0.612 (inactive). For the same molecule, the NADPH fluorescence slope in assay [5] is 5.1e-06 (inactive). Besides, the slope in assay [6] is 0.00648 (inactive).
Regarding `O=C(CSc1nnc(NC(=O)C2CCC2)s1)NC1CC1`, the cell count in assay [1] amounted to 488. In addition, the inhibition in assay [1] is 0.8% (inactive); in assay [3] it was -90.7% (inactive); in assay [7], 0.495% (inactive); in assay [8], -3.07% (inactive). In assay [2], the inhibition of aggregation is -8.1% (inactive). Further, the nuclei count is 66.2% in assay [2] and 106% in assay [3]. For the same molecule, the fluorescence slope in assay [4] is -0.313 (inactive). In assay [5], the NADPH fluorescence slope is -4.2e-05 (inactive). For the same molecule, the slope in assay [6] is 0.00536 (inactive).
For `COc1ccccc1CNS(=O)(=O)c1ccc(NC(C)=O)cc1`, in assay [1], the cell count was 601. Also, the inhibition in assay [1] is 8.1% (inactive); in assay [3], -57.3% (inactive); in assay [7], 6.03% (inactive); in assay [8], 6.94% (inactive). For the same molecule, the inhibition of aggregation in assay [2] is -1.3% (inactive). Further, the nuclei count in assay [2] worked out at 110%; in assay [3], 109%. Moreover, in assay [4], the fluorescence slope is -0.411 (inactive). For the same molecule, in assay [5], the NADPH fluorescence slope is -4.2e-05 (inactive). For the same molecule, the slope in assay [6] is 0.00719 (inactive).
Turning to `CC(C)C(c1nnnn1C1CCCC1)N1CCCc2ccccc21` (centres undefined), in assay [1], the cell count was determined as 706. Further, the inhibition in assay [1] is -6.9% (inactive); in assay [3], -47.1% (inactive); in assay [7] it was -17.8% (inactive); in assay [8] it was -6.74% (inactive). The inhibition of aggregation in assay [2] is 5.4% (inactive). Besides, the nuclei count in assay [2] stood at 95.4%; in assay [3] it was 107%. The fluorescence slope in assay [4] was -0.423 (inactive). Moreover, the NADPH fluorescence slope in assay [5] was -7.3e-05 (inactive). The slope in assay [6] was 0.00444 (inactive).
For the molecule `COc1ccc(NC(=O)CS(=O)CC(=O)Nc2cc(Cl)ccc2OC)cc1` (centres undefined), in assay [1], the cell count was determined as 485. The inhibition in assay [1] was 10.5% (inactive); in assay [3] it was -34.6% (inactive); in assay [7], 13.1% (inactive); in assay [8], 28.4% (inactive). Also, in assay [2], the inhibition of aggregation is 5.3% (inactive). Besides, the nuclei count came to 71.7% in assay [2] and 96% in assay [3]. The fluorescence slope in assay [4] was -0.362 (inactive). Moreover, the NADPH fluorescence slope in assay [5] is -6.2e-05 (inactive). Besides, the slope in assay [6] was 0.00691 (inactive).
Turning to `CC(C)OC(=O)CSc1nc2cccnc2n1C1CCCCC1`, in assay [1], the cell count was found to be 267. Also, the inhibition in assay [1] was -9.7% (inactive); in assay [3], -25.1% (inactive); in assay [7], 11.2% (inactive); in assay [8] it was 17.9% (inactive). Moreover, the inhibition of aggregation in assay [2] is -18.5% (inactive). Besides, the nuclei count in assay [2] is 78.8%; in assay [3] it was 106%. The fluorescence slope in assay [4] was -0.592 (inactive). Besides, in assay [5], the NADPH fluorescence slope is -5.3e-05 (inactive). Moreover, the slope in assay [6] is 0.00357 (inactive).
On to `COc1ccc(Cn2nnnc2C(c2cccnc2)N2CCN(c3ccc(O)cc3)CC2)cc1` (centres undefined), for which the cell count in assay [1] turned out to be 682. Besides, the inhibition was -7.2% (inactive) in assay [1], -51.9% (inactive) in assay [3], 15% (inactive) in assay [7] and 21.3% (inactive) in assay [8]. The inhibition of aggregation in assay [2] was -1.9% (inactive). In addition, the nuclei count in assay [2] amounted to 92.7%; in assay [3] it was 117%. Also, the fluorescence slope in assay [4] is -0.514 (inactive). Further, in assay [5], the NADPH fluorescence slope is -5.3e-05 (inactive). Further, the slope in assay [6] is 0.00403 (inactive).
`c1ccc(-n2ncc3c(NC4CCCCCC4)ncnc32)cc1`: in assay [1], the cell count was 691. Further, the inhibition in assay [1] is -0.3% (inactive); in assay [3] it was -56.3% (inactive); in assay [7], -49.7% (inactive); in assay [8], -136% (inactive). For the same molecule, the inhibition of aggregation in assay [2] is 3.1% (inactive). In addition, the values for the nuclei count in assay [2] and in assay [3] were 115% and 122%, respectively. The fluorescence slope in assay [4] was -0.547 (inactive). Also, the NADPH fluorescence slope in assay [5] is -1.1e-06 (inactive). Moreover, in assay [6], the slope is 0.007 (inactive).
Regarding `COc1ccc(S(=O)(=O)N2CCC(C(=O)c3ccc4c(c3)OCCO4)CC2)cc1`, in assay [1], the cell count is 298. Further, the inhibition was -0.7% (inactive) in assay [1], -51.9% (inactive) in assay [3], -3.88% (inactive) in assay [7] and 12.1% (inactive) in assay [8]. The inhibition of aggregation in assay [2] was 14.2% (inactive). The nuclei count in assay [2] is 157%; in assay [3] it was 119%. Also, the fluorescence slope in assay [4] was -0.461 (inactive). Also, the NADPH fluorescence slope in assay [5] was -8e-05 (inactive). Besides, the slope in assay [6] was 0.00739 (inactive).
